Here are results for 10 compounds from PubChem BioAssay (NCI).

Common to all, as to assay: NCI-60 one-dose screen, 48 h (100 = growth as untreated, 0 = no growth, -100 = all killed)
Details in all cases: 10 µM unless noted

Experiment [1] concerns SR leukemia.
The subject of experiment [2] is RPMI-8226 leukemia.
In experiment [3] the test system is OVCAR-5 ovarian.
Experiment [4] has as its system OVCAR-4 ovarian.
Experiment [5] deals with SK-OV-3 ovarian.
Experiment [6] has as its system IGROV1 ovarian.
Experiment [7] deals with OVCAR-3 ovarian.
Experiment [8] relates to NCI/ADR-RES ovarian.
For experiment [9], the system named is T-47D breast.
The subject of experiment [10] is BT-549 breast.
For experiment [11], the system named is MDA-MB-435 melanoma.
Experiment [12] has as its system SW-620 colon.
Experiment [13] deals with MCF7 breast.
For experiment [14], the system named is HCT-116 colon.
Experiment [15] relates to HCC-2998 colon.
Experiment [16] has as its system KM12 colon.
The subject of experiment [17] is OVCAR-8 ovarian.
Experiment [18] concerns HS 578T breast.

The structures appear in SMILES notation. Compounds without any hit were thinned out: in the full panel of roughly 83,000, 20% have a hit.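 In brief: 96-well plates, 48 h treatment, single concentration, percent growth endpoint.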 Values without a mark were called inactive. The source made the active and inactive calls. How the source made its calls: active means growth percent below 10; inactive means the rest.

As for `COc1ccc2nc(-c3cc(-c4cc(OC)c(OC)c(OC)c4)n[nH]3)[nH]c2c1`, the growth in experiment [1] was 13.8%; in [2], -50.6% (active); in experiment [3], 58.8%; in [4], -21.9% (active); in experiment [5] it was 33.8%; in [6], 18.7%. Also, the growth in [7] is -29% (active); in experiment [8], -0.97% (active); in experiment [9], -31.2% (active); in experiment [10], 3.56% (active); in experiment [11], -25.4% (active); in [12] it was 21%. Also, the growth in [13] was -6.38% (active); in experiment [14] it was 12.7%; in [15], 49.6%; in experiment [16] it was -30% (active).

Turning to `CCC(c1ccc(OC)cc1)C(CC)c1ccc(O)c(CN2CCCCC2)c1` (stereo not given), the growth in experiment [1] was -3.74% (active); in experiment [2] it was 5.83% (active); in experiment [17], 80.4%; in [4], 67.1%; in [5], 84.9%; in experiment [6], 69.6%. For the same compound, the growth in experiment [7] was 73.9%; in experiment [18], 79%; in experiment [8] it was 60.9%; in experiment [9], 36.9%; in [10], 72.1%; in experiment [11], 81.6%. In addition, the growth is 71.6% in experiment [12]; 63% in [13]; 38.7% in experiment [14]; 6.27% (active) in experiment [15]; 79.7% in [16].

As for `c1ccc2[nH]c(-c3cc(-c4ccc5c(c4)OCO5)n[nH]3)nc2c1`, the growth in [1] is 28%; in experiment [2], 7.45% (active); in [3], 86.4%; in experiment [4], 60.5%; in [5] it was 76.9%; in [6], 56.6%. Also, the growth in experiment [7] was 40.8%; in experiment [8] it was 59.6%; in experiment [9], 40%; in experiment [10], 34.5%; in experiment [11], 58%; in experiment [12] it was 61.3%. The growth was 59.2% in experiment [13], 51.7% in experiment [14], 81.2% in [15] and 28.2% in [16].

`O=c1c2sc3ncc(Br)cc3c2ncn1-c1cccc(Cl)c1`: the growth in experiment [1] was 76.6%; in experiment [2] it was 75.1%; in experiment [3], 94.6%; in experiment [4], -25.9% (active); in experiment [5], 67.6%; in experiment [6], 83.9%. In addition, the growth is 61.9% in experiment [9]; 78.9% in experiment [10]; 75.2% in experiment [11]; 58.8% in experiment [12]; 27.4% in experiment [14]; 104% in [15]. Besides, the growth in [16] was 72.2%.

With `Nc1ncnc2nc(Br)[nH]c12`, the growth in [1] is 91.8%; in experiment [17], 92.8%; in experiment [3] it was 99.8%; in experiment [4] it was 102%; in experiment [5] it was 95.2%; in experiment [6], 106%. Besides, the growth in experiment [7] was 106%; in experiment [18] it was 103%; in experiment [8], 97.1%; in [9], 89.4%; in [10], 95.6%; in [11], 104%. The growth was 106% in experiment [12]; 99.9% in [13]; 92.4% in experiment [14]; 109% in [15]; 102% in [16].

In the case of `Nc1c(C(=O)Nc2cccc(Br)c2)sc2nc3c(cc12)C(=O)CCC3`, the growth in experiment [1] is 13.7%; in experiment [2] it was 38.3%; in [3], 59.3%; in [4], 77.2%; in experiment [5], 5.74% (active); in experiment [6], 44%. Moreover, the growth is 5.48% (active) in experiment [7]; 26.9% in [8]; 30% in experiment [9]; 57.8% in [10]; -53.3% (active) in experiment [11]; 25% in [12]. The growth in [13] was 22.1%; in experiment [14], 33.4%; in experiment [15] it was 38.2%; in experiment [16], 18.6%.

In the case of `O=c1c(CNc2ccc(S(=O)(=O)Nc3ncccn3)cc2)coc2ccccc12`, the growth in [1] is 100%; in [2], 73.1%; in experiment [3], 96.3%; in experiment [4], 104%; in experiment [5], 98.7%; in [6], 95.2%. In addition, the growth in experiment [7] is 111%; in experiment [18], 102%; in experiment [9] it was 81.1%; in experiment [10] it was 93.6%; in [11], 119%; in experiment [12] it was 98.4%. The growth in [13] was 86.1%; in experiment [14], 91.3%; in experiment [15] it was 101%; in experiment [16], 115%.

Turning to `CC(C)=CCC/C(C)=C/CC/C(C)=C/CSC[C@H](NC(=O)CCCCCN1CCN(C)CC1)C(=O)NC1CCCCCC1`, the growth in [1] is -20.1% (active); in experiment [2], 51.8%; in experiment [17], 80.7%; in experiment [3], 68.7%; in [5], 96.4%; in experiment [6], 69.8%. In addition, the growth in experiment [7] is 76.6%; in [18], 76.2%; in experiment [8] it was 72.3%; in [9] it was 36.9%; in experiment [11], 50.2%; in experiment [12], -22.1% (active). Moreover, the growth was 7.39% (active) in experiment [13], -61% (active) in experiment [14], 19.3% in [15] and 66.1% in [16].

With `COc1ccc2c(c1)C/C(=C\c1cc(-c3cc(OC)c(OC)c(OC)c3)n[nH]1)C2=O`, the growth was 57.8% in experiment [1]; 52.8% in [2]; 97.5% in [3]; 82.2% in experiment [4]; 102% in experiment [5]; 106% in experiment [6]. For the same compound, the growth in [7] is 93.6%; in experiment [18] it was 91.8%; in experiment [8] it was 83.4%; in experiment [9] it was 73.4%; in experiment [10], 85.2%; in experiment [11], 91.5%. Also, the growth in experiment [13] was 56.3%; in experiment [14], 81.9%; in [15], 102%; in [16], 85%.

On to `CCCCC(=O)OC1CCCCC1C` (stereo not given), for which the growth in [1] was 95%; in [17] it was 87%; in experiment [3], 90.9%; in [4] it was 104%; in experiment [5], 89.4%; in experiment [6], 106%. Further, the growth is 107% in [7]; 97.6% in [18]; 96.7% in experiment [8]; 95.2% in experiment [9]; 85.2% in [10]; 101% in experiment [11]. Also, the growth in [12] was 105%; in [13], 103%; in experiment [14], 81%; in [15], 111%; in experiment [16], 99.2%.
